Inconclusive results are not listed. Activity calls are given as the source filed them. Calls come from the whole dose curve; as a rule, active = well fitted activation curve with a large enough effect; inconclusive = small, poorly fitted or top-dose-only effect; inactive = no such curve, though single readings can be large or run the other way.
experiment: qHTS Assay for NPC1 Promoter Activators: Hit Validation Using Renila Luciferase Read-Out for NPC1; details: Huh7 NPC1 promoter-luciferase reporter, luminescence, 24 h; series mostly up to 76.9 µM
Outline: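 Huh7 cells stably carrying NPC promoter-luciferase reporter, exposed to compound for 24 h at 37 deg C. Luminescence read 10 min after adding luciferase detection reagent at room temperature.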

Potency, inactive:
CCCCCCC(=O)Nc1ccc(C(=O)N/N=C/c2cccnc2)cc1
Cc1ccc(C(=O)NC2CCN(CC(=O)Nc3c(C)cc(C)cc3C)CC2)cc1
Cc1ccc(NC(=O)Nc2cccc3ccccc23)cc1
Cc1[nH]n(-c2cccc3ccccc23)c(=O)c1/C=N/c1sc2c(c1C#N)CCC2
O=C(CSc1nnc(-c2csc3c2CCCC3)o1)Nc1ccccc1
O=C(CSc1nnc(Cc2cc(=O)[nH]c(=O)[nH]2)n1-c1ccc(Cl)cc1)NC1CCCC1
Fc1ccc(-c2nc3nc4ccccc4nc3n2Cc2ccco2)cc1
O=C(CCCn1c(=O)oc2ccccc21)N1CCN(c2ccccn2)CC1
O=C(O)CSc1nnc(-c2ccncc2)n1CCc1ccccc1
CCOC(=O)CSc1nc2cc(C)ccc2cc1C#N
CCCC(C)NC(=O)c1ccc(OCc2ccc(Cl)cc2)c(OC)c1 (centres undefined)
O=C(Nc1nc2ccc(F)cc2s1)c1ccc(N2CCCC2=O)cc1
CCCCc1cc(=O)oc2cc(OCC(=O)N3CCOCC3)ccc12
Cc1csc(NC(=O)CSc2nnc(-c3ccncc3)o2)n1
O=C(CSc1nnc(-c2ccccn2)o1)Nc1ccccc1Cl
CC1CCCN(S(=O)(=O)c2ccc(C(=O)Nc3nnc(-c4ccncc4)o3)cc2)C1 (centres undefined)
N#C/C(=N\Nc1ccc(Cl)cc1)C(=N)N1CCCCC1
COC(=O)CSc1nc2cc3c(cc2cc1C#N)OCO3
CNC(=O)Cn1nc(C)c2ccccc2c1=O

Reference: PubChem BioAssay AID720526 (National Center for Advancing Translational Sciences (NCATS), 2013)
